Screening data as filed in PubChem BioAssay.
This excerpt belongs to a sample that is enriched for hits.
L3MBTL1 inh-1 = qHTS Assay for the Inhibitors of L3MBTL1 | AlphaScreen L3MBTL1–H3K9me1 peptide binding | Potency, µM (series often up to 57.1 µM), hits mostly inhibitors | actives 0.66% (n = 230,000) | AID 485360, 2010; note: nearly all actives have a fitted effect of over 60% in size
Target sequence (Q9Y468 whole entry, looked up): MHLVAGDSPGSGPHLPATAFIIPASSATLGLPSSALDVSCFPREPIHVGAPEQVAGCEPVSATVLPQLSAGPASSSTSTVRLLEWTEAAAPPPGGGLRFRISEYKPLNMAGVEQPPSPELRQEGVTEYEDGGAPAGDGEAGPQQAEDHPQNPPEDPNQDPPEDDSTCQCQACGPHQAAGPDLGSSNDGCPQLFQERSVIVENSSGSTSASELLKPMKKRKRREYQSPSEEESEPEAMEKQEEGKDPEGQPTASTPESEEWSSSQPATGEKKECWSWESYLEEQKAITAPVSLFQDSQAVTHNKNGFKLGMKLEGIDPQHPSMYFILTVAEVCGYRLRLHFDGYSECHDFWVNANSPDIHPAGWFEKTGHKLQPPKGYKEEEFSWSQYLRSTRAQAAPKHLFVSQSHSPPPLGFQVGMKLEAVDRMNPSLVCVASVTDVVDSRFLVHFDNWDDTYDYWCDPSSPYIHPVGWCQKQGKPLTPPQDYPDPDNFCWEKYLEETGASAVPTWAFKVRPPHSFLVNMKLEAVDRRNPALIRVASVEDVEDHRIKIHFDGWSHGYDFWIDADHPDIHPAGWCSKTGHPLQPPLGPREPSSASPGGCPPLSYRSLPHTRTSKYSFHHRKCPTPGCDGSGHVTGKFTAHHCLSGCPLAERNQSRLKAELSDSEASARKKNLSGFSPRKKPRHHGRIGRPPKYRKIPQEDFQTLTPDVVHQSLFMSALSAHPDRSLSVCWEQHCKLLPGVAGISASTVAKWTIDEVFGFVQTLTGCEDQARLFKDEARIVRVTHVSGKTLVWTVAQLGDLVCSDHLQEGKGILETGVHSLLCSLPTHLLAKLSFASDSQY
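AlphaScreen assay: L3MBTL1 (50 nM final) was preincubated 30 min at room temperature with biotinylated H3(1-15)K9me1 peptide (75 nM final), then 30 min with library compounds; streptavidin donor and nickel chelate acceptor beads (10 ug/mL final) added, 30 min dark.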
BLM inh-1 = qHTS Assay for Inhibitors of Bloom's syndrome helicase (BLM); Potency, µM (titrated, usually from 56.1 µM), hits mostly inhibitors; actives 0.2% (n = 350,000); recombinant BLM DNA unwinding, fluorescence dequenching; AID 2528, 2010; note: nearly all actives have a fitted effect of over 35% in size
KDM4E inh = qHTS Assay for Inhibitors of Human Jumonji Domain Containing 2E (JMJD2E) | JMJD2E catalytic domain, FDH-coupled NADH fluorescence (FDH is formaldehyde dehydrogenase) | Potency, µM (highest dose often 57.1 µM), hits mostly inhibitors | actives 1.6% (n = 230,000) | AID 2147, 2009; active = well fitted inhibition curve with a large enough effect, not every such curve was filed as active; inconclusive = small, poorly fitted or top-dose-only effect, or another doubt; inactive = no such curve, though single readings can be large or run the other way; note: nearly all actives have a fitted effect of over 50% in size
RECQ1 inh-1 = qHTS Assay for Inhibitors of RecQ-Like Dna Helicase 1 (RECQ1); ATP-dependent DNA helicase Q1 (Homo sapiens), P46063; AID 2549, 2010; RECQ1 DNA unwinding, red fluorescence kinetic read; actives 0.54% (n = 240,000); Potency, µM (doses to about 57.3 µM), most hits filed as inhibitors; note: nearly all actives have a fitted effect of over 30% in size
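RECQ1T1 50 nM; forked duplex (20 bp + 30-nt ss tails) 200 nM, ATP 2 mM final; pH 8.0, 2 mM MgCl2, 2.5 ug/ml poly(dI-dC); 15 min compound preincubation; discontinuous kinetic read over 2 h at RT.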
APEX1 inh = qHTS Assay for Inhibitors of the Human Apurinic/apyrimidinic Endonuclease 1 (APE1) | DNA repair nuclease/redox regulator APEX1 (Homo sapiens), P27695 | recombinant APE1, TAMRA/BHQ-2 abasic DNA cleavage fluorescence | Potency, µM (titrated, usually from 65.8 µM), most hits filed as inhibitors | actives 0.35% (n = 350,000) | AID 2517, 2012; note: nearly all actives have a fitted effect of over 55% in size
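Quantitative HTS: incision of a TAMRA/BHQ-2 double-stranded substrate bearing a tetrahydrofuran abasic site by 0.75 nM APE1 raises fluorescence. Substrate 50 nM final, added after 15 min compound preincubation at room temperature; progress as third-minus-first kinetic read difference.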
BLM inh-2 = qHTS Confirmation Assay for Inhibitors of Bloom's syndrome helicase (BLM) | shares compounds with BLM inh-1 | Potency, µM, usual class: inhibitors | AID 2585, 2010 | actives 40% (n = 220) | BLM DNA unwinding, fluorescence quenching, biochemical;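 note: strand separation dequenches TAMRA so unwinding raises red fluorescence; series mostly up to about 69 µM; nearly all actives have a fitted effect of over 45% in size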
RECQ1 inh conf = Confirmation qHTS Assay for Inhibitors of RecQ-Like Dna Helicase 1 (RECQ1); shares compounds with RECQ1 inh-1; RECQ1 helicase DNA unwinding, fluorescence; Potency, µM (titrated, usually from 229 µM), hits mostly inhibitors; actives 28% (n = 610); AID 2708, 2010; note: nearly all actives have a fitted effect of over 45% in size
ADP FP counter = Counterscreen for RECQ1 Inhibitors: ADP Fluorescence Polarization Displacement Assay; shares compounds with RECQ1 inh-1; ADP fluorescence polarization displacement counterscreen; Potency, µM (series often up to 228 µM), hits mostly inhibitors; actives 27% (n = 530); AID 2711, 2010; note: nearly all actives have a fitted effect of over 45% in size
RECQ1 inh-2 = Confirmation qHTS Assay for Inhibitors of RecQ-Like Dna Helicase 1 (RECQ1) - Round 2 Cherry Picks; actives 15% (n = 1,100); Potency, µM (doses to about 119 µM), usual class: inhibitors; recombinant RECQ1 DNA unwinding, red fluorescence; shares compounds with RECQ1 inh-1; note: nearly all actives have a fitted effect of over 50% in size
L3MBTL1 inh-2 = qHTS Assay for the Inhibitors of L3MBTL1: Hit Validation | shares compounds with L3MBTL1 inh-1 | L3MBTL1 methyl-lysine binding inhibition, biochemical qHTS | Potency, µM, most hits filed as inhibitors | actives 91% (n = 500) | AID 540279, 2011; note: nearly all actives have a fitted effect of over 70% in size
L3MBTL1 ctr = qHTS Assay for the Inhibitors of L3MBTL1: Hit Validationin AlphaScreen Counterscreen; shares compounds with L3MBTL1 inh-1; AlphaScreen counterscreen, signal inhibition; Potency, µM (series often up to 57.1 µM), actives largely listed as inhibitors; 500 tested, under 10 active
A number is an active result; – = inactive; ? = inconclusive; · = not tested or not shown; ! = not active in a repeat; [ ] = remark or other dose. Unless noted, calls come from the whole dose curve; as a rule, active = well fitted curve in the direction sought with a large enough effect; inconclusive = small, poorly fitted or top-dose-only effect, or another doubt; inactive = no such curve, though single readings can be large; an effect the other way counts as inactive or inconclusive.

SMILES	L3MBTL1 inh-1	BLM inh-1	KDM4E inh	RECQ1 inh-1	APEX1 inh	BLM inh-2	RECQ1 inh conf	RECQ1 inh-2	others
CCOC(=O)C(=Cc1ccc(F)cc1)C(=O)OCC	–	–	–	–	–	·	·	·
COC(=O)c1ccc(CSc2nc3scc(-c4cccs4)c3c(=O)[nH]2)o1	?	25µM	–	–	–	?	·	·
CCN(CC)c1ccc2nc3c4ccccc4c(=O)cc-3oc2c1	·	–	·	·	–	·	·	·
CCOC(=O)c1sc2nc3c(SCC(=O)O)cc(C(=O)c4cc(F)ccc4O)cn3c(=O)c2c1C	–	22µM	?	?	8.9µM	32µM	·	–
CC(=O)Oc1ccc2c(c1)Oc1cc(OC(C)=O)ccc1C21OC(=O)c2ccccc21	–	–	–	–	–	·	·	·
Cc1ccc2c(c1)/C(=C/c1ccc(F)cc1)C(=O)N2	·	–	·	·	–	·	·	·
Cc1ccccc1N(Cc1cc(=O)[nH]c2ccccc12)C(=O)CCl	·	–	·	·	–	·	·	·
CC(=O)c1cccc(S(=O)(=O)N2CCN(c3ccccc3F)CC2)c1	–	–	–	–	–	·	·	·
Cc1[nH]c2ccccc2c1/C=N/NC(=O)c1cccc([N+](=O)[O-])c1	–	–	–	1.6µM	–	?	?	·	ADP FP counter=–
CSc1ccc(S(=O)(=O)NCCOc2ccccc2C)cc1	–[11.4 µM]	–	–	–	–	·	·	·
Cc1ccc(OCc2nnc(SC(C)C(=O)O)n2Cc2ccccc2)cc1 (centres undefined)	–	–	–	–	–	·	–	·	ADP FP counter=–
CCOc1ccccc1CNc1ccc(O)cc1	?	28µM	–	20µM	–	–	–	–	ADP FP counter=56µM
COc1ccccc1-n1cnc2c(c1=O)c1nc3ccccc3nc1n2-c1ccc(C)cc1	–	10µM	–	–	–	–	·	·
CC[C@]12c3[nH]c4cc(CCC(=O)N(C)C)ccc4c3CCN1C(=O)[C@@H](CC(=O)NCCC1=CCCCC1)C[C@@H]2C(=O)N1CCN(C(=O)c2ccco2)CC1	–	·	·	·	–	·	·	·
O=C(CSc1nc(O)cc(=O)[nH]1)Nc1ccc2c(c1)CCC2	–	22µM	–	–	–	–	·	·
CCOCCCn1c(=N)c(S(=O)(=O)c2ccc(C)cc2)cc2c(=O)n3ccccc3nc21	·	–	·	·	·	·	·	·
O=C(CSc1nc(-c2ccccc2)nc2c1Cc1ccccc1O2)Nc1ccc(C(=O)O)cc1	10µM	10µM	?	8.9µM	–	13µM	–	·	L3MBTL1 inh-2=6;L3MBTL1 ctr=?
O=C(O)CSc1cccc[n+]1[O-]	·	–	–	–	–	·	·	·
Cc1ccc(SCC(=O)c2ccc(CC(=O)O)s2)cc1	?	25µM	–	25µM	–	?	·	–
Cc1cc(-c2nc3c4c5c(sc4[nH]c(=O)n3n2)CCC5)c(C)o1	8.9µM	14µM	–	13µM	?	11µM	18µM	?	ADP FP counter=?;L3MBTL1 inh-2=9.5;L3MBTL1 ctr=–
Cc1cc(C)cc(OCC(=O)OCC(=O)N(C)CC(=O)Nc2ccc(F)cc2)c1	–	·	·	·	–	·	·	·
COc1cc(/C=N/NC(=S)Nc2cccc(C(=O)O)c2)ccc1O	–	–	?	–	–	·	·	·
CCOc1ccc(C(=O)NCc2ccccn2)cc1	–	–	–	–	–	·	·	·
COc1ccccc1CNC(=O)COC(=O)c1cc(-c2ccco2)nc2ccccc12	·	11µM	?	?	11µM	18µM	·	?
O=C(O)C1Nc2c(O)cccc2C2C=CCC12 (centres undefined)	1µM	4.5µM	18µM	4µM	3.5µM	5.4µM	?	·
SMILES	L3MBTL1 inh-1	BLM inh-1	KDM4E inh	RECQ1 inh-1	APEX1 inh	BLM inh-2	RECQ1 inh conf	RECQ1 inh-2	others
O=C(NN1C(=O)/C(=C/c2ccc(O)c([N+](=O)[O-])c2)SC1=S)c1ccccc1Cl	·	–	–	–	?	·	·	·
CCOc1ccc(C(=O)Nc2ccc(-c3nc4ccccc4[nH]3)cc2)cc1[N+](=O)[O-]	–	–	–	7.9µM	–	?	?	?
O=C(O)c1ccc(Cl)c(NC(=O)C2CCCN2S(=O)(=O)c2cccc3nsnc23)c1 (centres undefined)	–	–	–	–	–	·	–	·	ADP FP counter=–
O=C1C=C(NCCN2CCOCC2)C(=O)c2cnccc21	?	25µM	–	–	–	?	·	·
CN(C)CCCN1C(=O)c2cccc3cccc(c23)C1=O	–	–	·	·	–	·	·	·
O=C(N/N=C/c1cccc(F)c1)c1cc(-c2ccco2)nc2ccccc12	5.6µM	11µM	?	22µM	4.5µM	5.8µM	28µM	·	ADP FP counter=?
COc1cc(OC)c(OC)cc1/C=N/NC(=O)c1cc(-c2cccn2C)n[nH]1	–	–	?	–	–	·	·	·
CN(C)c1ccc(NC(=O)CSc2nc3ccsc3c(=O)n2CCCCCC(=O)O)cc1	·	–	·	·	·	·	·	·
Cc1c2oc3c(C)ccc(C(=O)N[C@@H]4C(=O)N[C@H](C(C)C)C(=O)N5CCC[C@H]5C(=O)N(C)CC(=O)N(C)[C@@H](C(C)C)C(=O)O[C@@H]4C)c3nc-2c(C(=O)N[C@@H]2C(=O)N[C@H](C(C)C)C(=O)N3CCC[C@H]3C(=O)N(C)CC(=O)N(C)[C@@H](C(C)C)C(=O)O[C@@H]2C)c(N)c1=O	·	?	·	3.5µM	13µM!	?	1.4µM	·
Cc1nc2cc(-c3ccsc3-n3c(C)ccc3C)[nH]n2c(=O)c1Cl	·	16µM	?	2.8µM	?	?	40µM	?	ADP FP counter=32µM
